# Laboratory results as given in PubChem BioAssay AID2782 (National Center for Advancing Translational Sciences (NCATS), 2010).
# Results filed as inconclusive are left out. Where a call stands in place of a potency, no number is given. Activity calls are given as the source filed them. Calls come from the whole dose curve; as a rule, active = well fitted inhibition curve with a large enough effect in the polarisation, with a control signal flat (not every such curve was filed as active); inconclusive = small, poorly fitted or top-dose-only effect, or effect the other way, or a change in a side signal; inactive = no such curve, though single readings can be large or run the other way; the % refers to the polarisation.
# Assay: Confirmation of Inhibitors Targeting the Menin-MLL Interaction in MLL Related Leukemias: Competition With Texas Red Labeled MLL-derived Mutant Peptide
# Conditions: fluorescence polarization, Texas Red MLL peptide displacement; series mostly up to 94.6 µM
# Text: qHTS Assay for Inhibitors Targeting the Menin-MLL Interaction in MLL Related Leukemias
# NIH Chemical Genomics Center [NCGC]
# NIH Molecular Libraries Probe Centers Network [MLPCN]
# Assay Submitter (PI): Jolanta Grembecka, Tomasz Cierpicki, University of Virginia
# Translocations of the MLL (Mixed Lineage Leukemia) gene are frequently found in human leukemias affecting both children and adults. Fusion of MLL to one of more than 60 genes results in generation of oncogenic proteins upregulating Hox genes, which are vital to blood cell development. Patients harboring fusion of the MLL gene suffer from aggressive leukemias and respond poorly to available therapies. All of the oncogenic fusion proteins have a preserved N-terminal fragment of MLL that has been identified to interact with menin. It has been recently discovered that association with menin is critical to the leukemogenic activity of the MLL fusion oncoproteins. Selective targeting of the menin-MLL interaction could provide an attractive therapeutic approach to develop novel drugs for MLL-related leukemias. Small molecules blocking the menin-MLL interaction should reverse the oncogenic potential of MLL fusion proteins.
# We have developed and optimized a fluorescence polarization-based assay for the identification of Menin-MLL inhibitors. The assay was run employing two different MLL-derived peptides. The present assay uses a 12 amino acid peptide labeled with fluorescein at its N-terminus. This peptide consists of the menin high affinity binding motif from MLL and is potently bound by menin. Another peptide with a mutated sequence, labeled with Texas Red, was used in parallel as a less stringent screen for inhibitors.
# The present assay was run to confirm the activity of hits from the primary screen using the peptide with a mutated sequence, labeled with Texas Red.
# The Menin protein, the MLL-wild type (w.t.) derived peptide (N-terminal 12 amino acids), the MLL-derived peptide labeled with Texas Red and the MLL-w.t. peptide labeled with Fluorescein were kindly supplied by laboratory of Dr. Jolanta Grembecka, University of Virginia. All protein and peptide solutions were stored in single use aliquots at -80C. The Eu3+ Cyrptate-conjugated mouse monoclonal antibody anti-6 Histidine (Eu3+-AB) and the Streptavidin-XL665 conjugate (XL665) were purchased from Cisbio International (Bedford, MA). All antibody and XL665 conjugate solution stocks were stored in single use aliquots at -20C. The Buffer components for all assays were purchased from Sigma-Aldrich (St. Louis, MO) and Invitrogen (Carlsbad, CA).
# 1. FP reaction buffer: 50 mM Tris-HCl pH 7.5, 50 mM NaCl, 1mM DTT.
# Before use, 0.05% BSA is added.
# 2. Menin protein, MLL-w.t. labeled with fluorescein, MLL-mutant peptide labeled with texas red.
# Stored in singe use aliquots at -80C.
# 3. MLL-w.t. unlabeled peptide as positive control: 10 uM final in FP buffer.
# 1. Prepare Menin at 200 nM, MLL-w.t.-fluorescein at 25 nM, and MLL-mutant-texas red at 50 nM mixture in FP buffer.
# 2. Prepare Menin at 200 nM, MLL-w.t.-fluorescein at 25 nM, MLL-mutant-texas red at 50 nM, and 10 uM MLL-w.t. unlabeled mixture in FP buffer.
# 3. Prepare MLL-w.t.-fluorescein at 25 nM and MLL-mutant-texas red at 50 nM mixture in FP buffer.
# 3. Dispense 4 ul per well of reagent in step 1 in columns 2, 4 - 48 in a black 1536 well plate, dispense 4 ul per well of reagents from steps 2 and 3 in columns 1 and 3 respectively. Incubate plate at ambient for 15 minutes.
# 4. Transfer 23 nl per well of compound to plate and incubate at ambient for 1 hr.
# 5. Read fluorescence polarization for each label using the PerkinElmer Envision.
# Envision protocol for fluorescein: FITC FP Dual Enh Mirror, Excitation filter 480, Emission filter (1) P-pol 535, Emission filter (2) S-pol 535
# Envision protocol for texas red: FP Dual Enh Mirror, Excitation filter 555, Emission filter (1) P-pol 632, Emission filter (2) S-pol 632
# Potency is the fitted concentration of half-maximal effect.
row,Compound,Potency
1,C/C(=N\NC(=O)c1nnn(-c2nonc2N)c1C)c1ccc(-c2ccccc2)cc1,inactive
2,COc1ccc(NC(=O)N2CC[C@@]3(CCCN(C(=O)c4csnn4)C3)C2)cc1,inactive
3,O=C(Nc1ccc(F)c(Cl)c1)c1cc(-c2ccco2)on1,31.7 µM (active)
4,CCc1ccccc1NC(=O)COc1cccc(-n2cnnn2)c1,inactive
5,CC(=O)O[C@H]1CSC[C@H]1NC(=O)c1ccccc1,inactive
6,Cc1ccc(C)n1-c1ccc(N(C)C)cc1,inactive
7,CC(=O)c1c(O)cc(O)cc1CC(=O)O,inactive
8,OC(c1ccccn1)(c1ccccn1)c1ccccn1,inactive
9,O=C(CN1C(=O)/C(=C/c2cccc(Br)c2)SC1=S)NC1=NCCS1,17.8 µM (active)
10,CC(NC(=O)c1cnc2ccccc2n1)c1ccccc1 (stereo not given),inactive
11,Cc1ccc(C(=O)Sc2cccccc2=O)cc1,inactive
12,Cc1ccc(C2=NN(C(=O)c3ccccc3F)C(c3ccccc3F)C2)cc1 (stereo not given),inactive
13,O=C(c1cc2c(=O)n3ccccc3nc2s1)N1CCOCC1,inactive
14,CCC(C)C1NC(=O)C(CCNCS(=O)(=O)O)NC(=O)C(NC(=O)C(CCNCS(=O)(=O)O)NC(=O)C(NC(=O)C(CCNCS(=O)(=O)O)NC(=O)CCCCC(C)C)C(C)O)CCNC(=O)C(C(C)O)NC(=O)C(CCNCS(=O)(=O)O)NC(=O)C(CCNCS(=O)(=O)O)NC(=O)C(C(C)CC)NC1=O (stereo not given),inactive
15,Cc1cc(N2CCOCC2)nc2ccc(Cl)cc12,inactive
16,CN1CCN(CC(=O)c2ccccc2F)CC1,inactive
17,Cc1ccccc1-c1cncnc1NC1CCNCC1,126 µM (active)
18,CC(c1ccncn1)N(C)Cc1nc(-c2ccc(C(F)(F)F)cc2)no1 (stereo not given),inactive
19,COc1ccccc1CNCC(=O)Nc1ccc(C#N)cc1,inactive
20,Cn1ncc2c(N3CCCCC3)nc(NCCCO)nc21,inactive

row,Compound,Potency
1,CCCC(c1nnnn1Cc1cccs1)N1CCN(C2CCCC2)CC1 (stereo not given),112 µM (active)
2,CN1CCN(CC(=O)Nc2ccc(S(=O)(=O)N(C)C)cc2)CC1,inactive
3,O=C(/C=C/c1ccccc1)c1cccs1,inactive
4,COCC(=O)Nc1cccc2ccccc12,inactive
5,CN(C)c1ccc(N=Nc2ccc(C(=O)O)cc2)cc1,141 µM (active)
6,O=C(COC(=O)c1ccc(NS(=O)(=O)c2cccs2)cc1)Nc1nc2c(F)c(F)c(F)cc2s1,14.2 µM (active)
7,COc1cc(SC)ccc1C(=O)Nc1cccc(C2OCCCO2)c1,inactive
8,O=S(=O)(Nc1cccc(-c2cn3cccnc3n2)c1)c1ccccc1,inactive
9,Cc1c(C(=O)OCC(=O)Nc2ccc(S(N)(=O)=O)cc2)oc2c1ccc1ccccc12,inactive
10,CCCN(CCC)CCCNC(=O)c1cc2c(=O)[nH]c3ccccc3c2s1,inactive
11,COc1ccccc1/C=N/n1c(N)c(S(=O)(=O)c2cccs2)c2nc3ccccc3nc21,inactive
12,Cc1cc2[nH]c3c(c[n+](C)c4ccccc34)c2cc1C,56.4 µM (active)
13,N=c1oc2ccccc2cc1-c1nc(-c2ccc(Cl)cc2)cs1,inactive
14,CN(C)CCCOc1ccc2c(c1)Sc1ccccc1CC2=O,141 µM (active)
15,CCOc1ccc(NC(=O)c2cccc(OC(=S)N3CCC(C)CC3)c2)cc1,inactive
16,O=C1C(Cl)=C(NCCN2CCOCC2)C(=O)c2ncccc21,inactive
17,COc1ccccc1CC(=O)Nc1ccc(-c2noc(COc3ccc(Br)cc3)n2)cc1,71 µM (active)
18,c1cc(CN2CCCNCCNCCCNCC2)ccc1CN1CCCNCCNCCCNCC1,22.4 µM (active)
19,Cc1ccccc1-c1n[nH]c(=S)n1C,inactive
20,CCCC(c1nnnn1Cc1ccco1)N1CCN(C2CCCC2)CC1 (stereo not given),79.4 µM (active)
